# Hits are enriched below; roughly 27% of the tested compounds scored in any of these assays.
# CYP2C19 inhib – blockers of cytochrome P450 2C19 activity – biochemical, luminescence, ADME assay, primary screen; CYP2C19 Supersomes, luciferin-H EGE luminescence, 30 min; P33261; inhibition, % at 5 µM; 96,000 tested, 21% active; AID 778, 2007;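 active = CYP2C19 inhibition above a set limit at 5 µM in the primary screen, cut at about 50% in these data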
# CYP2C19 act – human CYP2C19 activators, primary screen, biochemical, luminescence. 96,000 tested, under 10 active. Cytochrome P450 2C19 (Homo sapiens), P33261. AID 1025, 2008. activation factor at 5 µM. recombinant CYP2C19, luciferin-H EGE luminescence; hits give high values; 0 = fully inhibited enzyme, 1 = untreated enzyme;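 active = activation factor of at least 2 at 5 µM in the primary screen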
# CYP2C9 inhib – blockers of cytochrome P450 2C9 activity – biochemical, luminescence, ADME assay, primary screen; AID 777, 2007; CYP2C9 Supersomes, luciferin-H conversion; inhibition, % at 5 µM; P11712; 96,000 tested, 20% active;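 active = blocking of liver enzyme CYP2C9 beyond about 50% at 5 µM, limit read from the data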
# Target sequence (P11712 whole entry, looked up): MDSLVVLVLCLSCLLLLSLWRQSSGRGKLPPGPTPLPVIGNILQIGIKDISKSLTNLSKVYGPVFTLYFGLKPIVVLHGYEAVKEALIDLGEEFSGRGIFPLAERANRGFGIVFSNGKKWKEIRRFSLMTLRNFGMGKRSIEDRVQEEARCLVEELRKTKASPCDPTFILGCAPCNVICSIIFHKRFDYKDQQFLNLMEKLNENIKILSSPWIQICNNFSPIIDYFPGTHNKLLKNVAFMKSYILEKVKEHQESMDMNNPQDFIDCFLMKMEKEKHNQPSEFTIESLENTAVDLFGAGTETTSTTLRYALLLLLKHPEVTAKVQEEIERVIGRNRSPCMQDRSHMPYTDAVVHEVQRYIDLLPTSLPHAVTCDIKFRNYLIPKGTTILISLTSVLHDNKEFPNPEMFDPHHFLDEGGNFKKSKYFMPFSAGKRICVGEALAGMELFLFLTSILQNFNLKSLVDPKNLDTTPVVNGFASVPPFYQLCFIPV
# CYP2C9 act – human CYP2C9 activators, primary screen, biochemical, luminescence | activation factor at 5 µM | recombinant CYP2C9, luciferin-H conversion; hits give high values; factor 1 = untreated enzyme, 0 = blocked | Cytochrome P450 2C9 (Homo sapiens), P11712 | 96,000 tested, 1.4% active;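 active = activation factor of 2 or more for CYP2C9 at a 5 µM dose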
# EphB4 ephrin blk – EphB4-ephrin-B2 interaction antagonists, primary screen, biochemical, TNYL-RAW peptide probe, fluorescence polarization | Ephrin type-B receptor 4 (Homo sapiens), P54760 | EphB4 LBD / TNYL-RAW-Alexa532 peptide | inhibition, % at 7 µM | 97,000 tested, 0.15% active;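 active = inhibition above the screen-wide mean inhibition plus 3 SD, cut at about 15% in these data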
# A number is an active result; - = inactive; . = no result given.
SMILES,CYP2C19 inhib,CYP2C19 act,CYP2C9 inhib,CYP2C9 act,EphB4 ephrin blk
CCn1ccc(C(=O)Oc2ccc(Cl)cc2)n1,-,-,-,-,-
COc1ccc(C2=CC(c3ccc(Cl)cc3)n3cnnc3N2)cc1OC (stereo not given),-,-,-,-,.
C=CCc1ccccc1OCC(CN1CCCCC1)OC(C)=O (stereo not given),52.6,-,-,-,-
COc1ccc(Cl)cc1NC(=O)CC(C)=O,-,-,-,3.6,-
Cc1ccc(OCC(=O)n2nc(C)cc2C)c(Br)c1,.,.,.,.,-
CC(=O)NC(Cc1ccc(C(C)C)cc1)C(=O)NC1CCN(c2nc(C)cc(C)n2)CC1 (stereo not given),60,-,-,-,-
O=C(CCN1C(=O)c2ccccc2C1=O)Nc1ccc2c(c1)OCCO2,-,-,-,-,-
Cn1c(SCc2cccnc2)nnc1-c1c[nH]c2ccccc12,83,-,-,-,-
C=CCn1c(SCC(=O)Nc2ccc3c(c2)CCC3)nnc1-c1cccs1,-,-,-,-,.
O=C(Nc1cccc(C(=O)N2CCOCC2)c1)NC1CCCCC1,-,-,-,-,-
CCOc1ccc(NC(=O)CCN2CCN(S(=O)(=O)c3ccc(Cl)cc3)CC2)cc1,72.4,-,73.0,-,-
Cn1c(N)c(C(=O)COC(=O)C2(c3ccc(Cl)cc3)CCCC2)c(=O)n(C)c1=O,57.7,-,-,-,-
COc1ccc(-c2cc(=O)[nH]c(NCc3ccccc3)n2)cc1,-,-,-,-,-
CC(C)COC(=O)Cn1cnc2ccc(Br)cc2c1=O,91.1,-,55.5,-,-
COc1cc(C2c3sc(=O)[nH]c3SC3C4CCC(C4)C23)ccc1O (stereo not given),51,-,53,-,-
N#C/C=C1\n2c(nc3ccccc32)OC12CCCCC2,-,-,-,-,-
O=C(Nc1ccc(Cc2ccncc2)cc1)c1ccc(Cl)c([N+](=O)[O-])c1,77,-,76,-,-
CCOc1ccc(-c2n[nH]c(C)c2Oc2ccccc2OC)c(O)c1,99,-,89,-,-
O=C(Nc1cccn(Cc2c(Cl)cccc2Cl)c1=O)c1ccccc1Cl,80,-,67,-,-
CNC(=O)c1sccc1SCc1ccc(Cl)cc1Cl,75,-,-,-,-
Cc1ccc(C(=O)NCCSc2ccccc2)cc1S(=O)(=O)Nc1ccccc1,59.7,-,72.7,-,-
CCOC(=O)C1=C(c2cccc(F)c2)NC(=S)NC1C (stereo not given),72,-,-,-,-
CCC(C)N1CC(O)=C(c2nc3ccccc3[nH]2)C1=N (stereo not given),84.3,-,-,-,-
Cc1cccc2[nH]c3c(=O)n(CCN4CCNCC4)cnc3c12,-,-,-,-,-
COc1ccc(OC)c(S(=O)(=O)N2C(C)CCCC2C)c1 (stereo not given),93,-,85,-,.
SMILES,CYP2C19 inhib,CYP2C19 act,CYP2C9 inhib,CYP2C9 act,EphB4 ephrin blk
Cc1ccc(C(=O)Oc2ccc(Cl)c3cccnc23)cc1[N+](=O)[O-],-,-,-,-,-
CCCC(C(=O)NC1CCCC1)N(Cc1cccs1)C(=O)c1snc(C(N)=O)c1N (stereo not given),-,-,-,-,.
COc1cc(CNCCc2ccccc2F)ccc1OCc1ccc(Cl)nc1,75.7,-,-,-,-
O=C(CSc1nc(-c2ccco2)cc(C(F)(F)F)n1)NCC1CCCO1 (stereo not given),71.1,-,-,-,-
c1ccc(SCCOCCn2cncn2)cc1,78,-,-,-,-
O=C(NNC(=S)Nc1ccc(F)cc1)c1ccccc1OC(F)F,-,-,58.4,-,-
O=C(COC(=O)c1cc([N+](=O)[O-])ccc1NCc1ccccc1)NC1CCCc2ccccc21 (stereo not given),-,-,69,-,-
Cc1cc(NC(=O)c2ccccc2)ncc1NC(=O)c1ccco1,94.6,-,56.3,-,-
COC(=O)CSc1nnc(-c2ccncc2)o1,-,-,-,-,-
COC(=O)CN(c1cc(C(F)(F)F)ccc1Cl)S(C)(=O)=O,55.6,-,-,-,-
COc1ccc(S(=O)(=O)NCc2ccccn2)c(Cl)c1Cl,88,-,-,2,-
O=C(Nc1cccnc1Cl)c1ccc(S(=O)(=O)N2CCCCCC2)cc1,-,-,-,-,-
CC(=O)Nc1ccc(S(=O)(=O)N(c2cccnc2)S(=O)(=O)c2ccc(NC(C)=O)cc2)cc1,.,.,.,.,-

# Screens: PubChem BioAssay, several laboratories
